Drawing on PubChem BioAssay AID720641 (ICCB-Longwood Screening Facility, Harvard Medical School, 2013), this text covers relative growth for 55 compounds.

Molecules are shown by their SMILES. Screen size: about 170,000 compounds; about 900 (0.53%) were called active.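 How the source made its calls: active means relative growth at most 50% at the other temperature and 20+ points below 30 °C, or under 10% at both; inactive means the rest, inconclusive results apart.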 The sample as a whole holds a higher share of actives than the screen did.

The nature of the assay: S. aureus growth inhibition at 42 and 30 °C, primary screen, LtaS inhibitor project, RN4220, two temperatures (AID 720641). The note with it: OD600, 20 h, 42 °C, stronger effect = lower value.

As to `CC(=O)Oc1ccc2occ(C(=O)c3cc4ccccc4o3)c2c1`, the relative growth is 89.3% (inactive). The relative growth (measured here: growth at 30 °C) stood at 86.2%.

On to `CSCCC(=O)Nc1nc2ccccc2[nH]1`, for which the relative growth was 113% (inactive). Under “measured here: growth at 30 °C”, the relative growth came to 87.5%.

As for `CCOC(=O)CCSc1ccccn1`, the relative growth is 0.28% (active). Besides, under “measured here: growth at 30 °C”, the relative growth is -0.27%.

Take `Cc1ccc(Nc2c(-c3ccc(C)s3)nc3ccccn23)cc1`: the relative growth is 107% (inactive). In addition, the relative growth (measured here: growth at 30 °C) was found to be 89.8%.

As to `COc1ccc(C2=NC(C)(C)N(CC(=O)Nc3ccccc3)C2=O)cc1`, the relative growth is 115% (inactive). For the same compound, the relative growth (measured here: growth at 30 °C) turned out to be 93.8%.

For the compound `Cc1oc2c(F)c(F)c(F)c(F)c2c1S(=O)(=O)Nc1cccc(C(F)(F)F)c1`, the relative growth was 8.52% (active). The relative growth (measured here: growth at 30 °C) came out at 1.85%.

In the case of `CCOC(=O)c1cc2n(c1N)-c1ccccc1C2=O`, the relative growth is 85.9% (inactive). Moreover, under “measured here: growth at 30 °C”, the relative growth stood at 71.7%.

Regarding `CN(C)[C@@H]1C(=O)C(C(N)=O)=C(O)[C@@]2(O)C(=O)C3=C(O)c4c(O)ccc(Cl)c4[C@@H](O)[C@H]3C[C@@H]12`, the relative growth is -0.41% (active). Besides, for the setting “measured here: growth at 30 °C”, the relative growth is -1%.

Regarding `CC(Oc1ccccc1)C(=O)NC1CCCCC1` (stereo not given), the relative growth was 110% (inactive). Also, the relative growth (measured here: growth at 30 °C) was found to be 98.3%.

`Cc1cc(C)cc(NS(=O)(=O)c2ccc3c(c2)CC(=O)N3)c1`: the relative growth was 96.8% (inactive). Moreover, for the setting “measured here: growth at 30 °C”, the relative growth is 77%.

In the case of `O=C(Cc1n[nH]c(=O)c2ccccc12)N/N=C/c1ccc(-c2ccc(Br)cc2)o1`, the relative growth is 95.6% (inactive). For the same compound, the relative growth (measured here: growth at 30 °C) is 86.9%.

With `CN(C)C(=O)c1csc(C2COc3ccccc3O2)n1` (stereo not given), the relative growth was 93.5% (inactive). The relative growth (measured here: growth at 30 °C) turned out to be 87.9%.

For `CCOc1ccc(CNC(=O)c2ccc(CS(=O)c3ccccc3)o2)cc1` (stereo not given), the relative growth was 101% (inactive). Further, the relative growth (measured here: growth at 30 °C) is 79.9%.

For `Cc1ccc(CNC(=O)c2ccc(CS(=O)Cc3cccc(Cl)c3)o2)cc1` (stereo not given), the relative growth was 116% (inactive). For the same compound, the relative growth (measured here: growth at 30 °C) turned out to be 82.8%.

As to `COC(=O)/C(C#N)=C(\NCc1ccc(Cl)cc1Cl)SC`, the relative growth is 99.2% (inactive). Also, the relative growth (measured here: growth at 30 °C) stood at 99.3%.

For the compound `Cn1c(-c2ccc(C(=O)c3ccccc3)s2)nc2ccccc21`, the relative growth is 101% (inactive). The relative growth (measured here: growth at 30 °C) is 95.7%.

`O=C(CCCN1C(=O)CSc2ncccc21)N1CCCCC1`: the relative growth is 98.9% (inactive). Also, the relative growth (measured here: growth at 30 °C) was determined as 84.5%.

For `Nc1ccc(C(=O)Nc2ccc(C(=O)O)cc2N)cc1`, the relative growth is 108% (inactive). Further, the relative growth (measured here: growth at 30 °C) was determined as 98.5%.

Consider `CC1CCN(C(=O)COc2ccc(-c3nn(C)c(=O)c4ccccc34)cc2)CC1`, for which the relative growth was 86.8% (inactive). In addition, the relative growth (measured here: growth at 30 °C) came to 89.7%.

Consider `CC(C)(C)C(=O)Nc1ccc(Br)cc1`, for which the relative growth is 109% (inactive). For the setting “measured here: growth at 30 °C”, the relative growth is 84.5%.

For the compound `CSc1nnc(NC(=O)c2nc(S(=O)(=O)Cc3ccc(F)cc3)ncc2Cl)s1`, the relative growth is 93.7% (inactive). Further, the relative growth (measured here: growth at 30 °C) came to 90.3%.

For `CCc1ccc(CNC(=O)c2ccc(CS(=O)c3ccc(Br)cc3)o2)cc1` (stereo not given), the relative growth is 19.5% (active). Besides, the relative growth (measured here: growth at 30 °C) was found to be 45.9%.

For `CCn1c(SCc2c(C)noc2C)nc2cc(S(=O)(=O)N3CCOCC3)ccc21`, the relative growth is 63.8% (inactive). Besides, where the note is “measured here: growth at 30 °C”, the relative growth came to 94%.

Turning to `CCc1nnc(NC(=O)C2CCCN2S(=O)(=O)c2ccccc2)s1` (stereo not given), the relative growth is 119% (inactive). In addition, where the note is “measured here: growth at 30 °C”, the relative growth is 89.3%.

In the case of `CO[C@@H]1[C@@H](OC(N)=O)[C@H](O)[C@H](Oc2ccc3c(O)c(NC(=O)c4ccc(O)c(CC=C(C)C)c4)c(=O)oc3c2C)OC1(C)C`, the relative growth is -0.38% (active). For the same compound, under “measured here: growth at 30 °C”, the relative growth was 0.14%.

Regarding `Cc1ccc(NC(=O)CC2SC(=Nc3ccc(S(N)(=O)=O)cc3)NC2=O)cc1` (stereo not given), the relative growth is 100% (inactive). Also, the relative growth (measured here: growth at 30 °C) turned out to be 94.2%.

`CCOc1ccc(C(=O)NN)cc1`: the relative growth is 77.2% (inactive). For the same compound, the relative growth (measured here: growth at 30 °C) stood at 80.8%.

Consider `FC(F)(F)C1CCCN(c2nsc3ccccc23)C1` (stereo not given), for which the relative growth was -0.41% (active). The relative growth (measured here: growth at 30 °C) was -0.5%.

In the case of `CC1=NN(c2ccccc2)C(=O)C1C=C1C(=O)N(C)C(=S)N(C)C1=O` (stereo not given), the relative growth is 109% (inactive). Moreover, the relative growth (measured here: growth at 30 °C) was 103%.

Regarding `CCn1nc(C(=O)OCCCCN2C(=O)c3ccccc3C2=O)c2ccccc2c1=O`, the relative growth is 98.7% (inactive). Also, the relative growth (measured here: growth at 30 °C) stood at 94.4%.

With `O=C(c1ccco1)N1CCN(C(=O)c2cc3c(s2)CCCC3)CC1`, the relative growth is 96.3% (inactive). The relative growth (measured here: growth at 30 °C) was found to be 87.5%.

Regarding `CN(C)/N=C/c1ccc(OC(=O)c2ccco2)cc1`, the relative growth is 91.3% (inactive). Besides, for the setting “measured here: growth at 30 °C”, the relative growth was 89.5%.

Consider `CN1CCC(N(C)C(=O)Nc2c[nH]c3ccccc23)CC1`, for which the relative growth was 3.18% (active). The relative growth (measured here: growth at 30 °C) is 6.3%.

As to `CN(C)c1ccc(Nc2nc3ccccc3nc2NS(=O)(=O)c2cccs2)cc1`, the relative growth was 105% (inactive). For the same compound, for the setting “measured here: growth at 30 °C”, the relative growth amounted to 95.9%.

For `O=C(/C=C/c1ccccc1)OCC(=O)N1CCc2ccccc21`, the relative growth is 134% (inactive). Moreover, the relative growth (measured here: growth at 30 °C) was 88.3%.

`O=C1COc2ccc(C3=Nn4c(nnc4-c4ccncc4)SC3)cc2N1`: the relative growth is 97.9% (inactive). The relative growth (measured here: growth at 30 °C) was 85.9%.

For the compound `CCN(CC(=O)NCc1ccc(Cl)cc1)C(=O)c1c(C)noc1C`, the relative growth is 84.2% (inactive). The relative growth (measured here: growth at 30 °C) is 95.1%.

`CCOC(=O)CSc1ccccn1`: the relative growth is 94.9% (inactive). The relative growth (measured here: growth at 30 °C) came to 101%.

For `CSc1nsc(SCC(=O)N2CCCC2)n1`, the relative growth is 93.6% (inactive). In addition, the relative growth (measured here: growth at 30 °C) worked out at 82.6%.

Turning to `COC(=O)c1scc2c(N3CCCCC3)cc(C(F)(F)F)nc12`, the relative growth was 90.2% (inactive). Also, the relative growth (measured here: growth at 30 °C) was 95.5%.

As to `CC(C)CC(=O)n1c(=O)oc2ccccc21`, the relative growth is 96.6% (inactive). For the same compound, where the note is “measured here: growth at 30 °C”, the relative growth was found to be 101%.

`Oc1ccc(-c2cccc(-c3ccc(O)cc3)c2)cc1`: the relative growth is 97.5% (inactive). In addition, under “measured here: growth at 30 °C”, the relative growth was 59.9%.

Regarding `CC(C)(C)C(=O)CN1C(=O)c2ccccc2C1=O`, the relative growth was 129% (inactive). Further, the relative growth (measured here: growth at 30 °C) came to 89.2%.

`c1snnc1C12CC3CC(CC(C3)C1)C2`: the relative growth is 103% (inactive). Moreover, the relative growth (measured here: growth at 30 °C) came out at 109%.

In the case of `CCN1CCN(C(=O)N[C@@H](C(=O)N[C@@H]2C(=O)N3C(C(=O)O)=C(CSc4nnnn4C)CS[C@H]23)c2ccc(O)cc2)C(=O)C1=O`, the relative growth is -0.62% (active). For the same compound, the relative growth (measured here: growth at 30 °C) was -0.46%.

For the compound `CCOC(=O)c1c(C)csc1NC(=O)CC(=O)C(F)(F)F`, the relative growth is 2.75% (active). For the same compound, where the note is “measured here: growth at 30 °C”, the relative growth worked out at 4.35%.

As for `C=CCn1c(C)nnc1SCCN1C(=O)c2ccccc2S1(=O)=O`, the relative growth was 91.3% (inactive). Moreover, the relative growth (measured here: growth at 30 °C) was 93.1%.

For the compound `COc1ccc(OCCn2c(S(=O)(=O)Cc3ccccc3)nc3ccccc32)cc1`, the relative growth was 132% (inactive). The relative growth (measured here: growth at 30 °C) worked out at 101%.

Regarding `Cc1ccc(OC(=O)c2cc3ccccc3o2)cc1`, the relative growth is 0.01% (active). Under “measured here: growth at 30 °C”, the relative growth is -0.88%.

Consider `CCOC(=O)N1CCN(CC(=O)NCCc2ccc(Cl)cc2Cl)CC1`, for which the relative growth is 90.9% (inactive). For the same compound, the relative growth (measured here: growth at 30 °C) was found to be 81.3%.

Consider `CC(=O)Oc1cccc2c1C(=O)C=CC2=O`, for which the relative growth was 2.55% (active). Besides, the relative growth (measured here: growth at 30 °C) is 1.59%.

As to `O=C(CSc1nnc(-c2ccccc2)o1)N(CC1CCCO1)c1nc2ccccc2s1` (stereo not given), the relative growth was 101% (inactive). For the same compound, where the note is “measured here: growth at 30 °C”, the relative growth was found to be 92.8%.

Regarding `O=C(NCCSc1ccccc1)c1cccnc1Oc1ccccc1`, the relative growth is 115% (inactive). In addition, the relative growth (measured here: growth at 30 °C) is 76.2%.

Consider `COC(=O)c1ccc(NS(=O)(=O)c2cc(C(=O)OC)n(C)c2)cc1`, for which the relative growth is 106% (inactive). Also, the relative growth (measured here: growth at 30 °C) is 88%.

In the case of `CCn1c(CSc2nc3ccccc3s2)nnc1SC(C)C(=O)Nc1ccc(N(C)C)cc1` (stereo not given), the relative growth was 116% (inactive). For the same compound, where the note is “measured here: growth at 30 °C”, the relative growth worked out at 97.9%.
